# Results as given in PubChem BioAssay (Tox21).
# Records with an inconclusive call do not appear. A call without a number means that no potency is given here. Some compounds were tested as several samples or in several runs, with calls that do not always agree. Active and inactive are the calls of the source. Calls come from the whole dose curve.
# Target: Muscarinic acetylcholine receptor M1 (Homo sapiens) (UniProt P11229)
# Experiment: Cholinergic receptor muscarinic 1 (CHRM1) small molecule antagonists, cell-based qHTS assay (AID 1963588); note: nearly all actives have a fitted effect of over 40% in size
# Settings: CHRM1-CHO antagonist mode, calcium flux fluorescence; series mostly up to 61.5 µM; activity, negative = inhibition: at the top concentration
# Text: National Center for Advancing Translational Sciences [NCATS]
# Division of Preclinical Innovation [DPI]
# U.S. Environmental Protection Agency [EPA]
# National Institutes of Environmental Health Sciences [NIEHS]
# National Toxicology Program [NTP]
# U.S. Food and Drug Administration [FDA]
# The CHRM1 is a muscarinic receptor. This receptor plays a crucial role in learning and memory processes and has long been identified as a promising therapeutic target for the improvement of cognitive decline in Alzheimer's disease (AD). The CHRM1-CHO cell line stably expressing human muscarinic acetylcholine receptor M1 (CHRM1) can be used for screening agonists and antagonists of interactions between CHRM1 and its ligands. The CHRM1-CHO Calcium Flux Assay is a homogeneous fluorescence-based assay for detecting the intracellular calcium level using FDSS kinetic plate reader system.
# Tox21 Assay Protocol Summary:
# CHRM1-CHO cells were dispensed at 1000 cells/3uL/well in 1536-well black-clear bottom plates using a Multidrop Dispenser. After the assay plates were incubated at a 37 C/5% CO2 incubator for 18 h, 3 uL of Dye Loading Buffer was transferred to the assay plate by a Flying Reagent Dispenser. The assay plates were incubated at 37 C for 1h. For antagonist mode, 23 nL of compounds dissolved in DMSO, positive controls or DMSO only was transferred to the assay plate by a pin tool. After 5 min incubation at room temperature, 1.5 uL of acetylcholine at 50nM was added to each well. The fluorescence intensity in the plates was measured using FDSS 7000EX kinetic plate reader for 3 min at 1 sec intervals. Each test compound was measured at 15 concentrations in three independent runs.
# Potency is the fitted concentration of half-maximal effect.
# Muscarinic acetylcholine receptor M1 (Homo sapiens), sequence (P11229 whole entry, looked up): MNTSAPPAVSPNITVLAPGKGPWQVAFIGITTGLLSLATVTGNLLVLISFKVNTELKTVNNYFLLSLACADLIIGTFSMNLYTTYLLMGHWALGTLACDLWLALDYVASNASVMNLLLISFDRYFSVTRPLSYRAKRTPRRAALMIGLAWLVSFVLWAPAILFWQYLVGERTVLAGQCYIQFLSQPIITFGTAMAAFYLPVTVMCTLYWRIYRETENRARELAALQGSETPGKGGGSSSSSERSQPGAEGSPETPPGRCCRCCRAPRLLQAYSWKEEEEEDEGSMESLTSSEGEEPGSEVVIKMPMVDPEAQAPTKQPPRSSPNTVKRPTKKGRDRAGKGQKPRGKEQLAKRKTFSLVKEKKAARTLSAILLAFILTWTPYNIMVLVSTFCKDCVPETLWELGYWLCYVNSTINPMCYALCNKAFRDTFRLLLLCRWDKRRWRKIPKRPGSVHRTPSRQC
Structure (SMILES),"activity, negative = inhibition",Potency
C=CCSSCC=C,-6.21% (inactive),–
O=[N+]([O-])c1ccccc1,–,inactive
CC12CC1(C)C(=O)N(c1cc(Cl)cc(Cl)c1)C2=O (stereo not given),–,inactive
ClC(Cl)(Cl)c1ccccc1,–,inactive
Cc1cc(C)cc(C)c1,–,inactive
N#Cc1ccc(O)cc1,-5.48% (inactive),–
CN(C)CCC#N,–,inactive
c1ccc2c(c1)Oc1ccccc1O2,–,inactive
CCCC1CCCCN1 (stereo not given),5.95% [at 28.3 µM] (inactive),–
[Cl-].[Cl-].[Cl-].[Fe+3],–,inactive
O=[N+]([O-])c1ccc(Cl)cc1,–,inactive
CCn1cc[n+](C)c1C,–,inactive
CC(=[OH+])/C=C(/C)[O-].CC(=[OH+])/C=C(\C)[O-].CC(=[OH+])/C=C(\C)[O-].[Fe],-13.6% (inactive),–
C[Si](Cn1cncn1)(c1ccc(F)cc1)c1ccc(F)cc1,–,42.1 µM (active)
O=C(O)CF,–,inactive
Cc1ccccc1CCl,11.7% (inactive),–
CC(C)Nc1ccc(Nc2ccccc2)cc1,–,11.9 µM (active)
CCCCCCC#N,-29.1% (inactive),–
CCOC(=O)CP(=O)(OCC)OCC,2.09% (inactive),–
CC(C)(C)C(=O)C(Cl)Cl,3.96% (inactive),–

Structure (SMILES),"activity, negative = inhibition",Potency
COP(N)(=O)SC (stereo not given),–,inactive
Cc1ccc(OP(=O)(Oc2ccc(C)cc2)Oc2ccc(C)cc2)cc1,–,inactive
CCN(CCO)CCO,2.08% (inactive),–
O=[N+]([O-])c1cccc(O)c1,-3.12% (inactive),–
CC1CCC(=O)O1 (stereo not given),-6.22% (inactive),–
CN(C)c1ccc(C(=O)c2ccc(N(C)C)cc2)cc1,-1.89% (inactive),–
c1ccc2c(c1)oc1ccccc12,–,inactive
CCCCC(CC)COC(=O)Cl (stereo not given),–,inactive
CCC(C)n1c(=O)[nH]c(C)c(Br)c1=O (stereo not given),-11.2% (inactive),–
OCC(O)CCl (stereo not given),–,inactive
Cc1ccc(CCl)cc1,-21.9% (inactive),–
C=CCOCC1CO1 (stereo not given),1.46% (inactive),–
CCNc1nc(NC(C)C)nc(SC)n1,–,inactive
CCCCCCCCCCCCCCn1cc[n+](C)c1,–,1.88 µM (active) and inactive
O=[N+]([O-])O,–,inactive
CCCCOC(=O)c1ccccc1C(=O)OCc1ccccc1,–,inactive
N#CSCSC#N,–,inactive
O=C(O)C(Cl)Cl,–,inactive
CCOP(OCC)OCC,–,inactive
O=Cc1ccccc1,-8.51% (inactive),–
